Among the data in the supplement of paper PMC12340641 are relative growth recovery values, retold here.

Whole data set: some 1,000 compounds, median “relative growth recovery (pomalidomide 10 uM = 100%, DMSO = 0%)” near -1.6, cut for the highest 2% near 21. The sample holds the highest values, similar compounds and a random draw of the others, so the mix is not that of the screen.

The experiment concerns HEK293FT dCK*-IKZF1. Kind of experiment: relative growth recovery (pomalidomide 10 uM = 100%, DMSO = 0%); higher = more growth rescue (IKZF1 fusion degradation). The following applies: compound concentration: 5 uM; AraC concentration: 0.3 uM; overnight pretreatment + 4 days AraC. The procedure:
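Growth recovery screen of the molecular-glue-like (Specs) library. HEK293FT cells expressing a dCK*-IKZF1 fusion (primary) or dCK* alone (counter) were pretreated overnight with compound at 5 uM, then given 0.3 uM AraC for 4 days. Hoechst nuclei were counted by imaging. Primary: normalised to pomalidomide (100%) and DMSO (0%), mean of 2 replicates. Counter: normalised to no-AraC (100%) and AraC+DMSO (0%), single replicate.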
As to `Cc1ccc(N2C(=O)c3ccc(Oc4ccc(N)cc4)cc3C2=O)cc1`, the relative growth recovery was -1.57%.
To `Cc1cnc(Nc2cccc(C3CCCN3C(=O)c3nccc4ccccc34)n2)s1` (stereo not given) belongs 2.39%.
To `CC(=O)N1CCCC(c2csc(Nc3ccccn3)n2)C1` (stereo not given) belongs -1.67%.
To `Cc1cnc(Nc2cccc(C3CN(C(=O)C4CCOC4)CCO3)n2)s1` (stereo not given) belongs -8.06%; to `Cc1csc(Nc2cccc(C3CCN(C(=O)c4nccc5ccccc45)CC3)n2)n1`, -0.34%.
Regarding `Cc1cc(NS(=O)(=O)c2ccc(NC(=O)CCCOc3ccc(Cl)cc3)cc2)nc(C)n1`, the relative growth recovery was -1.54%.
In the case of `Cc1ccc2[nH]c3nc(SCC(=O)Nc4ccc(F)cc4)nnc3c2c1`, the relative growth recovery came to -0.35%.
To `COc1ccc(Cl)cc1C(=O)Nc1ccc(S(=O)(=O)Nc2nccc(C)n2)cc1` belongs -1.7%; to `Cc1cc(C)nc(NS(=O)(=O)c2ccc(NC(=O)c3ccc(Cl)cc3Cl)cc2)n1`, -0.215%.
To `CC(C)Nc1nc(NC(C)C)nc(NS(=O)(=O)c2ccc(N)cc2)n1` belongs -1.87%; to `O=C(CCn1ncc2c1CCCC2)N1CCOC(c2cccc(Nc3nccs3)n2)C1` (stereo not given), 14.7%.
As for `Cc1cnc(Nc2cccc(C3CCCN3C(=O)Cn3cnc4ccccc43)n2)s1` (stereo not given), the relative growth recovery was -19.5%.
To `Cc1cc(Cl)ccc1OC(C)C(=O)Nc1ccc(S(=O)(=O)Nc2ccccn2)cc1` (stereo not given) belongs 0.47%; to `Cc1cc(C)nc(NS(=O)(=O)c2ccc(NC(=O)COc3ccc(Cl)cc3)cc2)n1`, 3.77%.
`COc1cc(NS(=O)(=O)c2ccc(NC(=O)COc3cccc(C)c3)cc2)nc(OC)n1`: the relative growth recovery is -18.6%.
To `Cn1nccc1/C=C/C(=O)N1CCCC(c2csc(Nc3ccccn3)n2)C1` (stereo not given) belongs 40.9%; to `Cc1ccnc(NS(=O)(=O)c2ccc(NC(=O)c3ccc(C)c(C)c3)cc2)n1`, 1.75%; to `Cc1csc(Nc2cccc(C3CN(C(=O)CCn4ncc5ccccc54)CCO3)n2)n1` (stereo not given), 18.8%.
To `O=C(Nc1ccc(S(=O)(=O)Nc2ncccn2)cc1)c1ccc2c(c1)OCO2` belongs -3.11%; to `CCCOc1ccc(C(=O)Nc2ccc(S(=O)(=O)Nc3ncccn3)cc2)cc1`, -3.33%.
To `Cc1cnc(Nc2cccc(C3CCCN3C(=O)CCCc3ccc(F)cc3)n2)s1` (stereo not given) belongs 0.955%; to `COCCNC(=O)C1(c2cccc(Nc3ncc(C)s3)n2)CCN(C(=O)C2CCCCC2)CC1`, -5.38%.
On to `Cc1cnc(Nc2cccc(C3CCN(C(=O)C4(NC(=O)C(C)(C)C)CCCCC4)CC3)n2)s1`, for which the relative growth recovery turned out to be -12.6%.
To `COc1ccc(Cl)c2c1[nH]c1nc(SCC(=O)Nc3ccc(F)cc3)nnc12` belongs -2.51%.
To `O=C(O)CCCNc1cccc2c1C(=O)N(C1CCC(=O)NC1=O)C2=O` (stereo not given) belongs 3.32%; to `CC(C)N(C(=O)CN1CCOC(c2cccc(Nc3nccs3)n2)C1)C1CCCCC1` (stereo not given), -2.24%; to `Cc1nc(Nc2cccc(C3CCCN3C(=O)COc3ccc(F)cc3)n2)sc1C` (stereo not given), 14.4%.
To `COc1cc(NS(=O)(=O)c2ccc(NC(=O)CCl)cc2)nc(OC)n1` belongs -5.68%; to `CCNc1nc(NCC)nc(NS(=O)(=O)c2ccc(N)cc2)n1`, 3.4%; to `COc1cccc(OC)c1C(=O)N1CCOC(c2cccc(Nc3nc(C)cs3)n2)C1` (stereo not given), 7.41%.
As to `Cc1cnc(Nc2cccc(C3CN(C(=O)CCC4CCCCC4)CCO3)n2)s1` (stereo not given), the relative growth recovery was found to be 7.2%.
As for `CCCc1cnc(Nc2cccc(C3CCN(C(=O)CN)CC3)n2)s1`, the relative growth recovery came out at -15.8%.
With `Cc1cc(NS(=O)(=O)c2ccc(NC(=O)c3cccnc3)cc2)nc(C)n1`, the relative growth recovery amounted to 1.28%.
To `Cc1cnc(C(=O)N2CCCC2c2cccc(Nc3nc(C)c(C)s3)n2)cn1` (stereo not given) belongs 4.79%; to `COc1ccccc1OCC(=O)Nc1ccc(S(=O)(=O)Nc2ncccn2)cc1`, 1.59%.
To `Cc1cnc(Nc2cccc(C3CCN(CC(=O)Nc4c(F)cccc4F)CC3)n2)s1` belongs -13.4%; to `Cc1ccnc(Nc2nc(-c3sc(NC(=O)c4ccccc4)nc3C)cs2)c1`, 111%; to `O=C(CSc1nc2cc(Cl)ccc2[nH]1)Nc1ncccn1`, -1.69%.
To `Cc1ccc(Nc2nc(-c3sc(NC(=O)c4ccccc4)nc3C)cs2)nc1` belongs 111%; to `COc1ccc(CCC(=O)N2CCOC(c3cccc(Nc4ncc(C)s4)n3)C2)cc1` (stereo not given), 15.7%; to `CCOc1cc(C(=O)Nc2ccc(S(=O)(=O)Nc3ncccn3)cc2)cc(OCC)c1OCC`, 0.09%.
`COc1cc(NS(=O)(=O)c2ccc(NC(=O)c3ccc(Br)o3)cc2)nc(OC)n1`: the relative growth recovery was 2.29%.
To `Cc1cnc(Nc2cccc(C3CN(C(=O)COc4ccccc4)CCO3)n2)s1` (stereo not given) belongs -5.58%; to `Cc1cnc(Nc2cccc(C3CCN(C(=O)CCn4ncc5ccccc54)CC3)n2)s1`, -1.66%.
On to `Cc1csc(Nc2cccc(C3CCCN3C(=O)c3ccc4c(c3)CCCN4C)n2)n1` (stereo not given), for which the relative growth recovery is 7.5%.
To `O=C(CSc1nnc2c(n1)[nH]c1ccccc12)Nc1ccc(F)cc1` belongs 7.2%; to `COC(C)(C)C(=O)N1CCCC(c2csc(Nc3ccc(C)cn3)n2)C1` (stereo not given), 15.9%; to `NCC(=O)N1CCC(c2cccc(Nc3ncc(Br)s3)n2)CC1`, -17.1%.
Regarding `CC(=O)Nc1ccc(S(=O)(=O)Nc2cc(C)nc(C)n2)cc1`, the relative growth recovery was -1.14%.
To `COc1ccc(C(=O)Nc2ccc(S(=O)(=O)Nc3cc(OC)nc(OC)n3)cc2)c(OC)c1` belongs 3.94%; to `Cc1cnc(Nc2cccc(C3(C(N)=O)CCN(C(=O)C4CCCCC4)CC3)n2)s1`, -18.2%; to `Cc1cnc(NC(=O)CN2CCC(c3cccc(Nc4ncc(C)s4)n3)CC2)s1`, -13.8%.
To `O=C1CCC(N2C(=O)c3cc(F)c(N4CCC(Cn5cc(C(=O)O)cn5)CC4)cc3C2=O)C(=O)N1` (stereo not given) belongs -2%; to `COc1ccccc1CCC(=O)N1CCOC(c2cccc(Nc3ncc(C)s3)n2)C1` (stereo not given), 10.8%.
To `CC(=O)Nc1ccc(-c2csc(Nc3ccccn3)n2)cc1` belongs 2.7%; to `CCC(Oc1ccccc1)C(=O)Nc1ccc(S(=O)(=O)Nc2nc(C)cc(C)n2)cc1` (stereo not given), -3.29%.
Take `CCCc1cnc(Nc2cccc(C3CCN(C(=O)C4CCCCN4C(=O)CN(C)C)CC3)n2)s1` (stereo not given): the relative growth recovery is -2.86%.
To `Nc1ccc(Oc2ccc3c(c2)C(=O)N(CCO)C3=O)cc1` belongs 2.76%; to `CC(=O)Nc1ccc(-c2csc(Nc3ccc(Cl)cn3)n2)cc1`, -2.84%; to `CC(=O)N1CCC(Cc2cccc(Nc3nc(C)cs3)n2)CC1`, 10.6%.
